Measured values from PubChem BioAssay.
Results filed as inconclusive are left out. Activity calls are given as the source filed them.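 Rule for the calls, unless noted: active = Her2 level under about 52% in both replicate screens, with viability over 70% of control (limit read from the data); inconclusive = Her2 under the limit in one screen only, or viability under 70%; inactive = Her2 level above the set limit.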

Assays:
[1] = Her2 expression decrease, cell viability multiplex – SKBR3 breast tumor cells, AlphaScreen, ATP viability, primary screen (AID 461); conditions: SKBR3 Her2 protein level, 18-24 h, measured here: SKBR3 viability, ATP luminescence, at 10 µM;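 for Her2 level: lower value means less Her2 protein in the cells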;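 for viability: percent of carrier control wells set as 100% viability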
[2] = target: Receptor tyrosine-protein kinase erbB-2 (Homo sapiens) (UniProt P04626); assay: as above; conditions: 18-24 h, at 10 µM, stronger effect = lower value
[3] = reduced viability of SK-BR-3 breast cancer cells – cell-based, 24 h, human, pilot screen (AID 572;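 active = viability at or below 10% of carrier control in both of two separate runs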;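 note: compound exposure lasted between 18 and 24 h rather than exactly 24 h; 100% = carrier-treated control wells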); conditions: SK-BR-3 viability, CellTiter-Glo luminescence, at 10 µM, stronger effect = lower value
[4] = HUVEC growth inhibition – cell-based, human, primary screen (AID 575;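 active = viability at or below 30% in both replicate assays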;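 note: 100% = median of untreated cell wells with 0.1% DMSO on each plate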); conditions: HUVEC proliferation, CellTiter-Glo luminescence, 72 h; at 10 µM; stronger effect = lower value
[5] = H69AR cell proliferation blockers – human, duplicate replicates, primary screen (AID 580;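 active = viability at or under a set limit in both replicates, limit being median viability minus 3 SD, cut at about 48% in these data, passing the limit was not always enough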;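 note: 100% = mean luminescence of untreated wells and 0% = no signal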); conditions: H69AR lung tumor cells viability, ATP luminescence, 72 h; at 10 µM; stronger effect = lower value
[6] = MRP1 drug-resistance reversers in H69AR cells – cell-based, doxorubicin co-treatment, pilot screen (AID 601;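 active = viability loss from added drug above about 55%, and viability with drug at most 40%, in both replicates, limit read from the data, passing the limit was not always enough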); conditions: CellTiter-Glo, 72 h, at 10 µM; for differential viability (reversal): stronger effect = higher value
[7] = yeast transport mutant growth inhibition pilot in 384-well plates, post-Golgi transport modulator project (AID 636; in the data active = inhibition above about 31%); conditions: absorbance 615 nm, about 18 h, stronger effect = higher value
[8] = growth suppression of yeast trafficking mutant, preliminary HTS, modulators of trafficking downstream of Golgi apparatus project, 1536-format plate, OD 615 nm (AID 637; in the data active = inhibition above about 30%); conditions: yeast transport mutant growth, absorbance 615 nm, 18 h; stronger effect = higher value
[9] = S. cerevisiae growth inhibition in permissive medium (OD615), pilot counter-assay for S. cerevisiae lifespan shortening project, permissive growth control (AID 705;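 active = growth inhibition above 25% in both replicates, a cutoff set 3 SD above the mean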); conditions: OD615, 24 h, at 10 µM, stronger effect = higher value
[10] = S. cerevisiae growth inhibition in restrictive medium, OD615, pilot screen, restrictive growth control, yeast lifespan reduction project (AID 706;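 active = growth inhibition above a set limit, 3 SD over mean compound inhibition, in both replicates, cut at about 43% in these data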;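 note: modified DeaD lifespan yeast strain shifted to restrictive glucose medium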); conditions: OD615, 48 h, at 10 µM, stronger effect = higher value
[11] = doxorubicin toxicity protection in MRP-1 cells – H69AR cells, CellTiter-Glo, duplicate, MRP-1 activator project, pilot screen (AID 807;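 active = viability increase at or above a cutoff of the median across tested compounds plus 3 SD, cut at about 8.5% in these data, passing the limit was not always enough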;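 note: compound pretreatment 18-22 h then 72 h combined with doxorubicin; 0% = doxorubicin alone and 100% = vehicle without doxorubicin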); conditions: H69AR viability with doxorubicin, CellTiter-Glo luminescence; at 10 µM; stronger effect = higher value
[12] = viability of PTEN-null HCT116 cells – cell-based, HCT116 clonal line, CellTiter-Glo, pilot screen (AID 824;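 active = viability at or below 27.92% in each of two runs, the all-compound median minus 4 SD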;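 note: 0% = 20 µM Hyamine control and 100% = vehicle cell control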); conditions: HCT116 PTEN-deleted viability, 60 h, at 10 µM, stronger effect = lower value
[13] = RAM pathway blockade in budding yeast – dse1pr::URA3 reporter, 5-FOA selection, pilot screen (AID 869;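 active = inhibition over a set limit, the all-compound mean plus 3 SD, in both replicate runs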;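 note: 0% = DMSO wells with no growth and 100% = 10 µM 1-NA-PP1 with full growth; RAM network block rescues cells from 5-FOA so hits raise OD615 growth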); conditions: S. cerevisiae dse1pr::URA3 5-FOA growth, OD615, 2 d; at 10 µM; stronger effect = higher value; strain carries analog-sensitive mutant Cbk1 kinase
[14] = RAM signaling pathway blockade in yeast – S. cerevisiae, Pdr1DBD-CYC8 efflux-inhibited sensitized strain, primary screen (AID 1298;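 active = RAM network inhibition above 8.4% in each of two replicates, 3 SD over the compound average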;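 note: 0% = DMSO untreated cells without growth and 100% = 10 µM 1-NA-PP1 full growth; higher means more yeast growth rescued from 5-FOA killing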); conditions: S. cerevisiae cbk1-as DSE1-URA3 strain, 5-FOA growth OD615, 2 d; at 50 µM; stronger effect = higher value
[15] = viability of HCT116 without oncogenic beta-catenin – human colon tumor cells, pilot screen (AID 823;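 active = cell viability at or below a set limit in both duplicate runs, the limit being the all-compound median minus 4 SD, cut at about 23% in these data, passing the limit was not always enough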;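 note: 0% = wells killed by 20 µM Hyamine and 100% = untreated DMSO cell wells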); conditions: HCT116 beta-catenin knockout viability, CellTiter-Glo, 60 h; at 10 µM; stronger effect = lower value
[16] = H69AR cells + 2 uM doxorubicin, measured here: viability with 2 uM doxorubicin, stronger effect = lower value
[17] = H69AR cells, compound alone cytotoxicity

Chain of Receptor tyrosine-protein kinase erbB-2 (Homo sapiens) (P04626 whole entry, looked up): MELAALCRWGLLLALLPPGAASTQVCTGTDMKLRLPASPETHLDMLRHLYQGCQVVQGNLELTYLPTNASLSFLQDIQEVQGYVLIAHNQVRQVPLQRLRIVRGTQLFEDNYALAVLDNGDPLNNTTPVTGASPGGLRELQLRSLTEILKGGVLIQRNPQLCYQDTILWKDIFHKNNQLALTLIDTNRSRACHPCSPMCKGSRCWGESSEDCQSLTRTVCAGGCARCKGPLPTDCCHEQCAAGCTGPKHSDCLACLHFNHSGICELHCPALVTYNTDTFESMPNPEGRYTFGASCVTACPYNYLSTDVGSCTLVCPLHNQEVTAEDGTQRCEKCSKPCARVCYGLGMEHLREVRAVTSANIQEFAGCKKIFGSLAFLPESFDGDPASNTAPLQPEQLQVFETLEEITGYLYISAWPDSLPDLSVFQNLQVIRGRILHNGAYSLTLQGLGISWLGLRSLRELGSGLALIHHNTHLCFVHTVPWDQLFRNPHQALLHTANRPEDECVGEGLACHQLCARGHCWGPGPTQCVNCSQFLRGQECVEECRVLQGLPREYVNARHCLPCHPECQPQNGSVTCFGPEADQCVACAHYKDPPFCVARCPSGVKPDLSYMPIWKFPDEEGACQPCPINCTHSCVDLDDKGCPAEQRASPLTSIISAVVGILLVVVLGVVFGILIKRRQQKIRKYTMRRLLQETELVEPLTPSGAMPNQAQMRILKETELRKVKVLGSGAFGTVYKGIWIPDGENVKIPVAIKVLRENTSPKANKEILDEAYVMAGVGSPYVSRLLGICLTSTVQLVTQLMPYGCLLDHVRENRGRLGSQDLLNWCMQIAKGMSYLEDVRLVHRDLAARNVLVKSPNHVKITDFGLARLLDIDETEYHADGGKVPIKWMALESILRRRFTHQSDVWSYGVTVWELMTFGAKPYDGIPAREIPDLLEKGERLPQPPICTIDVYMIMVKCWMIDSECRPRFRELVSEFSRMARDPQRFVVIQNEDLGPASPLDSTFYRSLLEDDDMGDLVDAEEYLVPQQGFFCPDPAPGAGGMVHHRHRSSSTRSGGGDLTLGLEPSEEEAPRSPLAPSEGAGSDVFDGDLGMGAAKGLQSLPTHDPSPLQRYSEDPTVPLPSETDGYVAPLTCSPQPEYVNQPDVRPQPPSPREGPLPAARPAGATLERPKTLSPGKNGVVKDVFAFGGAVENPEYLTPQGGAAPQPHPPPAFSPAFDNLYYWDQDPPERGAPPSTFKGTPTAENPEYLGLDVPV

| Structure (SMILES) | viability [1] [%] | Her2 level [2] | viability [3] | viability [4] | viability [5] | differential viability (reversal) ([6]; H69AR cells + 2 uM doxorubicin) | viability [6, 16] [%] | viability [6, 17] [%] | inhibition [7] | inhibition [8] | growth inhibition [9] | growth inhibition [10] | viability increase [11] | viability [12] | inhibition [13] | RAM network inhibition [14] | viability [15] |
| --- | --- | --- | --- | --- | --- | --- | --- | --- | --- | --- | --- | --- | --- | --- | --- | --- | --- |
| COc1ccc(N(C)C(=O)CCS(=O)(=O)c2cccc3nonc23)cc1 | 96.5 | 85% (inactive) | 96.5% (inactive) | 94.9% (inactive) | 104% (inactive) | 14.5% (inactive) | 89.6 | 104 | -9.86% (inactive) | -0.95% (inactive) | -9.93% (inactive) | -8.78% (inactive) | -3.05% (inactive) | 89.6% (inactive) | 1.3% (inactive) | 4.67% (inactive) | – |
| CN1C(=O)C(O)(CC(=O)c2ccc(F)cc2)c2cc(Br)ccc21 (stereo not drawn) | 85.5 | 86.5% (inactive) | 85.5% (inactive) | 76.8% (inactive) | 20.1% (active) | -30.8% (inactive) | 50.9 | 20.1 | -5.2% (inactive) | 2% (inactive) | -8.62% (inactive) | -8.46% (inactive) | -6.12% (inactive) | 15.8% (active) | 1.45% (inactive) | -0.67% (inactive) | – |
| Cc1ccc2oc(=O)c3cnn(CC(=O)N4CCCCC4C)c3c2c1 (stereo not drawn) | 91.5 | 108% (inactive) | 91.5% (inactive) | 103% (inactive) | 89.2% (inactive) | – | – | – | -0.27% (inactive) | 2.62% (inactive) | -9.82% (inactive) | -6.86% (inactive) | -3.34% (inactive) | 87.1% (inactive) | 3.4% (inactive) | 0.87% (inactive) | 84.1% (inactive) |
| C=CCn1c(COc2ccc(CC)cc2)nnc1SC/C(O)=C(\C#N)c1nc2ccccc2[nH]1 | 86.5 | 88% (inactive) | 86.5% (inactive) | 59.8% (inactive) | 106% (inactive) | -1.07% (inactive) | 107 | 106 | -0.92% (inactive) | -6% (inactive) | 1.15% (inactive) | 0.59% (inactive) | – | 91.3% (inactive) | 2.46% (inactive) | 6.17% (inactive) | 92.6% (inactive) |
| O=C(Cn1ncc2c1-c1ccccc1OC2)N1CCc2ccccc21 | 83.5 | 100% (inactive) | 83.5% (inactive) | 96.2% (inactive) | 84.3% (inactive) | -0.91% (inactive) | 85.2 | 84.3 | 0.51% (inactive) | -5.33% (inactive) | – | -6.7% (inactive) | -0.77% (inactive) | 88.4% (inactive) | -0.23% (inactive) | 6.41% (inactive) | 93.4% (inactive) |
